This is one part of a sample in which hits are shown more often than they occur.
IDE exosite FP – exo-site inhibitors of human insulin-degrading enzyme; z-score at 20 µM; 6.3% of 17,000 active; purified IDE, FL-6b probe fluorescence polarization; active compounds read low;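 active = z-score of -3 or lower, meaning strong loss of probe binding signal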;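 also: His-tagged human IDE residues 42-1019 made in E. coli with 30 nM FL-6b probe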
Target sequence (P14735 42-1019 limits assumed): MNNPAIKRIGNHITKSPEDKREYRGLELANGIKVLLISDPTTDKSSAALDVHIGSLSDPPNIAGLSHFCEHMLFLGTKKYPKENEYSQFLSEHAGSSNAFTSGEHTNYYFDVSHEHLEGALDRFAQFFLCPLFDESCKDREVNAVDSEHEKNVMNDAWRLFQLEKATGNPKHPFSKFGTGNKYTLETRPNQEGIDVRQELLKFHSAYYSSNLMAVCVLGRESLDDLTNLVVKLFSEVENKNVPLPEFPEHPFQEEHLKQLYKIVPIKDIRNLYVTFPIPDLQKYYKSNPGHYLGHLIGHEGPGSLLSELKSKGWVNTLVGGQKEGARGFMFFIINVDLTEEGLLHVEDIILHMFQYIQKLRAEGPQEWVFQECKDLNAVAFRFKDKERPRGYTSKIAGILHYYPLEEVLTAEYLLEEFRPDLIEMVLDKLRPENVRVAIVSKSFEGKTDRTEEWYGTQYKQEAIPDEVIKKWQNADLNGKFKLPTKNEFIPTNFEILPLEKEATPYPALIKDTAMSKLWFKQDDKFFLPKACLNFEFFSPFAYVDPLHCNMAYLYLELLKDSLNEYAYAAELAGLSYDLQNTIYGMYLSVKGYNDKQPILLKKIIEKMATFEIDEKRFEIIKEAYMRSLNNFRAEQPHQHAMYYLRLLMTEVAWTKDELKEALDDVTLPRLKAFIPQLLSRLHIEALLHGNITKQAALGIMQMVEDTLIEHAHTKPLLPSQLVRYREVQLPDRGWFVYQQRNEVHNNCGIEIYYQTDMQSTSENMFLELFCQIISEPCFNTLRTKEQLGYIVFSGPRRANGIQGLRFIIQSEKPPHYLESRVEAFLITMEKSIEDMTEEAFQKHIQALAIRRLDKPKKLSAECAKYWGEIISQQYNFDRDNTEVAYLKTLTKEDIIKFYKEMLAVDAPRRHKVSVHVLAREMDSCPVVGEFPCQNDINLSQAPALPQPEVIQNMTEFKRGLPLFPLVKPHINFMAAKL
* marks the source's active call; other numbers are inactive results.

O=C(c1cccc(F)c1)N1CCCCN2[C@@H](CO)[C@H](c3ccc(C#CC4(O)CCCC4)cc3)[C@@H]2C1 was read as IDE exosite FP -1.
For C/C=C/c1ccc([C@@H]2[C@@H](CO)N(C(=O)CN(C)C)C23CN(C(=O)C2CCOCC2)C3)cc1 the results were IDE exosite FP 0.053.
For COCC(=O)N1CC(=O)N2[C@H](CO)[C@H](c3ccc(C#CC4CCCCC4)cc3)[C@H]2C1 the results were IDE exosite FP 0.97.
O=C(c1ccc(F)cc1)N1CC(=O)N2[C@H](C1)[C@H](c1ccc(/C=C/c3ccccc3)cc1)[C@@H]2CO was read as IDE exosite FP -2.8.
For COc1ccccc1C#Cc1ccc([C@H]2[C@@H](CO)N(C(=O)C3CCCCC3)[C@H]2C#N)cc1 the results were IDE exosite FP -5.1*.
`COCC(=O)N1C[C@@H]2[C@H](c3ccccc31)[C@@H](CO)N2C(=O)c1ccccc1F` gave IDE exosite FP 2.4.
For N#Cc1cccc(-c2ccc(C3[C@@H]4CN(C(=O)Nc5ccccc5)C[C@H]3N4)cc2)c1 (stereo partly specified) the results were IDE exosite FP 3.5.
Screening O=C(Cc1ccccn1)N1CC(=O)N2[C@H](CO)[C@H](c3ccc(C#CC4CC4)cc3)[C@H]2C1 returned IDE exosite FP 2.2.
For COc1ccc(-c2ccc([C@@H]3[C@@H](CO)N4C(=O)CN(C(=O)Cc5ccccn5)C[C@H]34)cc2)cc1 the results were IDE exosite FP 1.1.
Screening COc1cccc(CN2C[C@@H]3N[C@H](C2)C3c2ccc(-c3ccncc3)cc2)c1 (stereo partly specified) returned IDE exosite FP 1.8.
For N#C[C@H]1[C@@H](c2ccccc2)[C@H](CO)N1C(=O)c1cccnc1 the results were IDE exosite FP 3.6.
`C[C@@H]1CN([C@@H](C)CO)C(=O)c2ccccc2-c2ccccc2CO[C@@H]1CN(C)C(=O)Nc1ccnc(N2CCOCC2)c1` gave IDE exosite FP -0.33.
Screening O=C(C[C@H]1CC[C@@H]2[C@H](COC[C@H](O)CN2C(=O)c2ccncc2)O1)NCc1cc(F)cc(F)c1 returned IDE exosite FP 0.45.
`COc1cccc(C#Cc2ccc([C@H]3[C@H](CO)N4C(=O)CN(C(=O)Cc5cccnc5)C[C@@H]34)cc2)c1` gave IDE exosite FP -4.1*.
`CCCC(=O)N1CC2(C1)CN(Cc1cccnc1)[C@H](CO)c1[nH]c3cc(OC)ccc3c12` gave IDE exosite FP -3.1*.
CC(=O)N1CC(=O)N2[C@H](CO)[C@H](c3ccc(C#Cc4cccnc4)cc3)[C@H]2C1 was read as IDE exosite FP 0.82.
`CCC(=O)N1CC(=O)N2[C@H](CO)[C@@H](c3ccc(C#Cc4cccc(F)c4)cc3)[C@@H]2C1` gave IDE exosite FP -1.1.
Screening COc1ccccc1-c1ccccc1[C@H]1[C@@H](C#N)N(C(=O)C2CCC2)[C@@H]1CO returned IDE exosite FP 1.2.
`C/C=C/c1ccc([C@H]2[C@@H](CO)N(S(C)(=O)=O)[C@@H]2CN(CC)C(C)=O)cc1` gave IDE exosite FP 0.53.
Screening O=C(c1ccc(F)cc1)N1CC(=O)N2[C@H](CO)[C@H](c3ccc(C#CCC4CCCC4)cc3)[C@@H]2C1 returned IDE exosite FP -0.91.
`CN(C)CC(=O)N1CCCCN2[C@@H](CO)[C@H](c3ccc(/C=C/c4ccccc4)cc3)[C@@H]2C1` gave IDE exosite FP -6.5*.
Screening O=C(C1CC1)N1CCCCN2[C@H](CO)[C@H](c3ccc(-c4cccc(F)c4)cc3)[C@@H]2C1 returned IDE exosite FP -0.92.
O=C1CN(S(=O)(=O)c2ccccc2)C[C@H]2[C@@H](c3ccc(C#CCc4ccccc4)cc3)[C@H](CO)N12 was read as IDE exosite FP 4.5.
For COCC(=O)N1CC(=O)N2[C@@H](CO)[C@H](c3ccc(-c4ccccc4F)cc3)[C@@H]2C1 the results were IDE exosite FP 0.036.
Screening CCCNC(=O)C[C@@H]1CC[C@@H]2[C@H](COC[C@H](O)CN2Cc2ccncc2)O1 returned IDE exosite FP 0.27.
`CC(C)[C@H]1C(=O)N[C@H](c2cccc(Cl)c2)CC=CC[C@H](C)Oc2ccccc2C(=O)N1C` (mixture of isomers) gave IDE exosite FP -0.41.
O=C(C[C@@H]1CC[C@H]2NC[C@H](O)COC[C@@H]2O1)Nc1ccc(-c2ccccc2)cc1 was read as IDE exosite FP -2.1.
`COc1ccc(S(=O)(=O)N2CCCCN3[C@@H](CO)[C@H](c4ccc(C#CC(C)C)cc4)[C@@H]3C2)cc1` gave IDE exosite FP 4.1.
`COc1ccc(-c2ccc([C@@H]3[C@@H](C#N)N(C(=O)CN(C)C)[C@@H]3CO)cc2)cc1` gave IDE exosite FP 1.8.
Screening Cc1ccccc1-c1ccc(C2[C@H]3CNC[C@@H]2N3S(=O)(=O)Cc2ccccc2)cc1 (stereo partly specified) returned IDE exosite FP -7.3*.
Screening COc1cccc(-c2ccc([C@H]3[C@@H](CO)N4C(=O)CN(C(=O)C5CCCCC5)C[C@@H]34)cc2)c1 returned IDE exosite FP -6.3*.
Screening O=C(Nc1ccccc1)N1CC(=O)N2[C@H](CO)[C@H](c3ccc(C#Cc4cccnc4)cc3)[C@@H]2C1 returned IDE exosite FP -1.5.
`N#C[C@H]1[C@H](c2ccccc2C2=CCCCC2)[C@@H](CO)N1C(=O)C1CCOCC1` gave IDE exosite FP 3.5.
`C(=C\c1ccc(C2[C@@H]3CN(Cc4cocn4)C[C@H]2N3)cc1)/c1ccccc1` (stereo partly specified) gave IDE exosite FP -0.39.
O=C(C1CC1)N1CC(=O)N2[C@H](C1)[C@H](c1ccc(C#CC3CCCC3)cc1)[C@@H]2CO was read as IDE exosite FP 0.39.
For CN(C)CC(=O)N1CCCCN2[C@H](C1)[C@H](c1ccc(/C=C/c3ccccc3)cc1)[C@@H]2CO the results were IDE exosite FP -7.3*.
Screening CCS(=O)(=O)N1CCCCN2[C@@H](CO)[C@@H](c3ccc(C4=CCCC4)cc3)[C@@H]2C1 returned IDE exosite FP -0.6.
Screening CCC(=O)N1CCCCN2[C@H](CO)[C@@H](c3ccc(/C=C/c4ccccc4)cc3)[C@@H]2C1 returned IDE exosite FP -4.5*.
`Cc1cccc(-c2ccc([C@H]3[C@@H](CO)N4CCCCN(C(=O)c5ccc6c(c5)OCO6)C[C@@H]34)cc2)c1` gave IDE exosite FP 3.
`CN(C)CC#Cc1ccc([C@@H]2[C@@H](CO)N3C(=O)CN(C(=O)c4cccc(F)c4)C[C@@H]23)cc1` gave IDE exosite FP 0.49.
Screening COc1ccc2c3c([nH]c2c1)[C@H](CO)N(Cc1ccc(Cl)cc1)CC31CCN(Cc2nccs2)CC1 returned IDE exosite FP 0.23.
`C[C@@H]1CCCCO[C@@H](CN(C)S(=O)(=O)c2cn(C)cn2)[C@H](C)CN([C@H](C)CO)C(=O)c2cc(N(C)C)ccc2O1` gave IDE exosite FP 1.5.
C/C=C/c1ccc([C@H]2[C@@H](CO)N3CCCCN(S(=O)(=O)c4cccc(C)c4)C[C@@H]23)cc1 was read as IDE exosite FP 3.5.
`COc1ccccc1-c1ccc([C@@H]2[C@H]3CN(C(=O)c4ccncc4)CCCCN3[C@H]2CO)cc1` gave IDE exosite FP -14*.
Screening COc1cccc(C(=O)Nc2ccc3c(c2)C(=O)N(C)C[C@@H](OC)[C@H](C)CN(C(=O)C2CC2)[C@H](C)CO3)c1 returned IDE exosite FP 0.051.
COc1ccc(-c2ccc([C@H]3[C@H](CO)N4C(=O)CN(C(=O)C5CCCC5)C[C@@H]34)cc2)cc1 was read as IDE exosite FP 1.7.
